{"source": "paper PMC7862700", "about": "“An all-to-all approach to the identification of sequence-specific readers for epigenetic DNA modifications on cytosine”", "test_in_all_cases": "DAPPL (digital affinity profiling via proximity ligation, sequencing); 10 mM Tris-HCl pH 7.5, 50 mM NaCl, 1 mM DTT, 4% glycerol, room temperature, 30 min; GST-TFs on glutathione beads, 16-mer random dsDNA library, 0.1% formaldehyde crosslink after washing; high values mean tight binding", "conditions_in_all_cases": "protein: recombinant; tags: N-terminal GST; dsDNA, one strand shown", "key": {"FLI1": {"target": "T1, FLI1 (Homo sapiens, UniProt Q01543 1-452)", "T1 sequence": "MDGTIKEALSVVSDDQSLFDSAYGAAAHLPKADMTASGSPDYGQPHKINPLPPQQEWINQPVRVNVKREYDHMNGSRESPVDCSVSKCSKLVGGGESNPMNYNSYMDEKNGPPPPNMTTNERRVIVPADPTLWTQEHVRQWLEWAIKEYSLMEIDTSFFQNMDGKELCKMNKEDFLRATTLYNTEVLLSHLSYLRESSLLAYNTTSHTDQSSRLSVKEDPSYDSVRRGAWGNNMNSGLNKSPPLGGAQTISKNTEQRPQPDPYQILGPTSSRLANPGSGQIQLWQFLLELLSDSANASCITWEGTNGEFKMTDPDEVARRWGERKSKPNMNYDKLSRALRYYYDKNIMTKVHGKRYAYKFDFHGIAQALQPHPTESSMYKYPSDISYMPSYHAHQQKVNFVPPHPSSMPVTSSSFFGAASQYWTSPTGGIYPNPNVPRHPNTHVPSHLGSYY", "summary_of_the_method": "(§1)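 Binding signal is given per hexamer as its read frequency for a factor divided by its frequency in the tag-only sample. GST-fused human transcription factors were expressed in yeast, captured on glutathione beads, barcoded with DNA and pooled with that sample, then incubated with 200 nmole of a 16-mer random double-stranded DNA library in Tris/NaCl/DTT/glycerol buffer for 30 min at room temperature. The pools were then washed, crosslinked, proximity-ligated, amplified by PCR and sequenced on an Illumina NextSeq500.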"}, "ELK1": {"target": "T2, ELK1 (Homo sapiens, UniProt P19419 1-428)", "T2 sequence": "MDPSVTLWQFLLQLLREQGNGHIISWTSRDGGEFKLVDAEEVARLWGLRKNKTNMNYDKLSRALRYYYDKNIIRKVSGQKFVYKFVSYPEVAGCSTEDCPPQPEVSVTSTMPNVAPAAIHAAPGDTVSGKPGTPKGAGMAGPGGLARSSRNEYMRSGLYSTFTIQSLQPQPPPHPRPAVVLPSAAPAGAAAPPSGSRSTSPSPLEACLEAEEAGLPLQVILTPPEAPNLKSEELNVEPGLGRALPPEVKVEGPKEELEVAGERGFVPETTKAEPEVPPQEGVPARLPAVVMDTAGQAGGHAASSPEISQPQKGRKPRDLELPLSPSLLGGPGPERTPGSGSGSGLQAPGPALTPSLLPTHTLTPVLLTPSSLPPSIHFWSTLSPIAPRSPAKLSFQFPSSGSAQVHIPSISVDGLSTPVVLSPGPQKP", "summary_of_the_method": "as §1"}, "GABPA": {"target": "T3, GABPA (Homo sapiens, UniProt Q06546 1-454)", "T3 sequence": "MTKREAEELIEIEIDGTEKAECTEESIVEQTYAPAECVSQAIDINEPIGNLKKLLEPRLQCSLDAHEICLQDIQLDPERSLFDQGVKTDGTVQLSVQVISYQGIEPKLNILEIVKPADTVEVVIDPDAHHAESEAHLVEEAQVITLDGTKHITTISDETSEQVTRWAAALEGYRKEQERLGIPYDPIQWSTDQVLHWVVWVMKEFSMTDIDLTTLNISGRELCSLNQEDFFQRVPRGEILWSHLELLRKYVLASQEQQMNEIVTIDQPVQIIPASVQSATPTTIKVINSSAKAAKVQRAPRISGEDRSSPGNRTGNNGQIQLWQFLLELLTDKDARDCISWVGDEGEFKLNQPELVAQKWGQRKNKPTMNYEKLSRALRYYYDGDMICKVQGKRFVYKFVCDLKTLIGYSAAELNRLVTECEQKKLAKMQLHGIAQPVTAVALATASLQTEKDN", "summary_of_the_method": "as §1"}, "ERG": {"target": "T4, ERG (Homo sapiens, UniProt P11308 1-479)", "T4 sequence": "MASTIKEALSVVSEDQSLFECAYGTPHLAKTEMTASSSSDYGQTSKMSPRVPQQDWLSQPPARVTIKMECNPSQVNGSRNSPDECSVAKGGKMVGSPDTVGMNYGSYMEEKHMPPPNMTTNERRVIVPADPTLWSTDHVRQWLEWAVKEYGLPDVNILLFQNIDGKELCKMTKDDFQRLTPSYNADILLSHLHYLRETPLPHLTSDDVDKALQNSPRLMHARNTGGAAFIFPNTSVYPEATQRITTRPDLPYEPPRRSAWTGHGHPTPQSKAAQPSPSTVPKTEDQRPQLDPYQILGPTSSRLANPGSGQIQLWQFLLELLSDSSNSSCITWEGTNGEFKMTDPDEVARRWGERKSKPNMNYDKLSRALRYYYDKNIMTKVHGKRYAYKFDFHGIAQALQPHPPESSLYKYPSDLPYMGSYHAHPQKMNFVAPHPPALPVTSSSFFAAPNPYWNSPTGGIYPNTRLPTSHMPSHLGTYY", "summary_of_the_method": "as §1"}, "ELF1": {"target": "ELF1 (Homo sapiens, UniProt P32519 1-619)", "sequence (P32519 whole entry)": "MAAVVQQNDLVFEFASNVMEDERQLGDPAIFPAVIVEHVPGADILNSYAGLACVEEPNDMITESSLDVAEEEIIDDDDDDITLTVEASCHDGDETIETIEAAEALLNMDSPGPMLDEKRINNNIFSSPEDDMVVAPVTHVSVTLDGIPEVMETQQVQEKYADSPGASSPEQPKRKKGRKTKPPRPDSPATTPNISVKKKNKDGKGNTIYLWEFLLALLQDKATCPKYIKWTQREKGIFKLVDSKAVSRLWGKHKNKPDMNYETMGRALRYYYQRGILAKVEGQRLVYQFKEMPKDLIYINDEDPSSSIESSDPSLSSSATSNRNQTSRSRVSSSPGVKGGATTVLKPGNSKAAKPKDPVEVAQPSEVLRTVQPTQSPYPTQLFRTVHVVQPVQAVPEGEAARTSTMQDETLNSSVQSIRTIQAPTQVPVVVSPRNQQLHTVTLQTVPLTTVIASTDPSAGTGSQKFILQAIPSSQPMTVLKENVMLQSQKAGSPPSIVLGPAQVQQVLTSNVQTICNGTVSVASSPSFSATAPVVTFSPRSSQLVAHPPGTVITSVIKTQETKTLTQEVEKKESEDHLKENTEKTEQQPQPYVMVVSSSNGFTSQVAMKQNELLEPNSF", "summary_of_the_method": "as §1"}, "EHF": {"target": "T5, EHF (Homo sapiens, UniProt Q9NZC4 1-300)", "T5 sequence": "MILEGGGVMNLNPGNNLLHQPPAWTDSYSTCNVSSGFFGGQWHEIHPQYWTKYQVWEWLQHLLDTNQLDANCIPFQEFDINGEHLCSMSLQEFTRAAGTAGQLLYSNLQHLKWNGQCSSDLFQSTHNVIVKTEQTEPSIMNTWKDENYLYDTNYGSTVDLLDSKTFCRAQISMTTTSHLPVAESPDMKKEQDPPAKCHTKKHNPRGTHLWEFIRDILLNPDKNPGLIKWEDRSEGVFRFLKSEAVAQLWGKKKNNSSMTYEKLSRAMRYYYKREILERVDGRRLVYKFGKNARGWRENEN", "summary_of_the_method": "as §1"}, "SPI1": {"target": "SPI1 (Homo sapiens, UniProt P17947 1-270)", "summary_of_the_method": "as §1"}, "SPIB": {"target": "SPIB (Homo sapiens, UniProt Q01892 1-262)", "sequence (Q01892 whole entry)": "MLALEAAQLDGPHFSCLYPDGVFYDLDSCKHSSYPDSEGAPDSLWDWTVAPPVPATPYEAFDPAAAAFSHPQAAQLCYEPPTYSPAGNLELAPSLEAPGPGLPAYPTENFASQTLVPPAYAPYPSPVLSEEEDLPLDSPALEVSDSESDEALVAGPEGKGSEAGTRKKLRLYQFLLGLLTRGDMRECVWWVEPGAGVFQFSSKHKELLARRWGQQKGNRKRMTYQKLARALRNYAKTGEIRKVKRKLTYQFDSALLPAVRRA", "summary_of_the_method": "as §1"}, "ELK3": {"target": "T6, ELK3 (Homo sapiens, UniProt P41970 1-407)", "T6 sequence": "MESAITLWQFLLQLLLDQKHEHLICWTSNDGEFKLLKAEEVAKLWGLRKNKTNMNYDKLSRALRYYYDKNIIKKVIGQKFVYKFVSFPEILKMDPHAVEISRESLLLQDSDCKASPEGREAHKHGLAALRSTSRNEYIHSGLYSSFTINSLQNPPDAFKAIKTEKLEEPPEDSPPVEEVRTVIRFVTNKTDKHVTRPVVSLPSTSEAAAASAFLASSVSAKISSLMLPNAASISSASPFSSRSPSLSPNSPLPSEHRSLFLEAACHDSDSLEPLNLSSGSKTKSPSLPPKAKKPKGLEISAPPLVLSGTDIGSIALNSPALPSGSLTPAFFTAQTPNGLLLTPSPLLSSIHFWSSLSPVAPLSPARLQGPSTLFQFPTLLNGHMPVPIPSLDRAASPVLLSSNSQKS", "summary_of_the_method": "as §1"}}, "data": [{"sequence": "ACTAAC", "values": [{"measurement": "binding signal", "setting": "FLI1", "value": "1.21 fold enrichment (6-mer frequency, TF over GST control)"}, {"measurement": "binding signal", "setting": "ELK1", "value": "1.3 fold enrichment (6-mer frequency, TF over GST control)"}, {"measurement": "binding signal", "setting": "GABPA", "value": "1.26 fold enrichment (6-mer frequency, TF over GST control)"}, {"measurement": "binding signal", "setting": "ERG", "value": "1.32 fold enrichment (6-mer frequency, TF over GST control)"}, {"measurement": "binding signal", "setting": "ELF1", "value": "1.3 fold enrichment (6-mer frequency, TF over GST control)"}, {"measurement": "binding signal", "setting": "EHF", "value": "1.27 fold enrichment (6-mer frequency, TF over GST control)"}, {"measurement": "binding signal", "setting": "SPI1", "value": "1.33 fold enrichment (6-mer frequency, TF over GST control)"}, {"measurement": "binding signal", "setting": "SPIB", "value": "1.24 fold enrichment (6-mer frequency, TF over GST control)"}, {"measurement": "binding signal", "setting": "ELK3", "value": "1.25 fold enrichment (6-mer frequency, TF over GST control)"}]}]}
